CYP2C9 activ: CYP2C9 (human) activation; actives 1.4% (n = 96,000); recombinant CYP2C9, luciferin-H conversion, luminescence; hits give high values; factor 1 = untreated enzyme, 0 = blocked; activation factor at 5 µM; AID 1024;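 active = activation factor of 2 or more for CYP2C9 at a 5 µM dose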;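 also: 0 = sulfaphenazole-blocked wells and 1 = vehicle-only wells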
CYP2C19 activ: increases human CYP2C19 enzyme activity | recombinant CYP2C19, luciferin-H EGE luminescence; hits give high values; 0 = fully inhibited enzyme, 1 = untreated enzyme | AID 1025 | P33261 | 96,000 tested, under 10 active | activation factor at 5 µM;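 active = activation factor of at least 2 at 5 µM in the primary screen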;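 also: 0 = wells with 2.5 mM tranylcypromine and 1 = vehicle-only wells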
CYP2C19 inhib: human CYP2C19 inhibition. CYP2C19 Supersomes, luciferin-H EGE luminescence, 30 min. inhibition, % at 5 µM. actives 21% (n = 96,000);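 active = CYP2C19 inhibition above a set limit at 5 µM in the primary screen, cut at about 50% in these data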;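 also: plate controls were negative control wells for no effect and 2.5 mM tranylcypromine positive control for full effect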
Cav32 inh: inhibitors of human Cav3.2 T-type calcium channel | B-score at 10 µM | Cav3.2-expressing cells, Fluo-4 calcium fluorescence FDSS; hits give low values | O95180 | actives 4% (n = 100,000);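 active = single-dose well whose peak fluorescence ratio is a statistical outlier from its plate by either plate-standardised score or position-corrected B-score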
CYP2C9 inhib: blocks human cytochrome P450 2C9. actives 20% (n = 96,000). P11712. inhibition, % at 5 µM. CYP2C9 Supersomes, luciferin-H conversion, luminescence. AID 777;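 active = blocking of liver enzyme CYP2C9 beyond about 50% at 5 µM, limit read from the data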
Active calls of the source: *. Most compounds without a hit are left out; they make up all but 27% or so of the library.

Screening N/C(COc1cccc(Cl)c1)=N\NS(=O)(=O)c1ccccc1 returned CYP2C9 activ 1, CYP2C19 activ 0.7, CYP2C19 inhib 31, Cav32 inh -0.025 and CYP2C9 inhib 4.
`O=C(Cn1nc(Cc2cccnc2)c2ccccc2c1=O)NCc1ccc2c(c1)OCO2` gave CYP2C9 activ 0.1, CYP2C19 activ 0.4, CYP2C19 inhib 56*, Cav32 inh 0.021 and CYP2C9 inhib 89*.
Screening O=C(CSc1nnc(COc2cccc3ccccc23)o1)N1c2ccccc2CCc2ccccc21 returned CYP2C9 activ 0.5, CYP2C19 activ 0.8, CYP2C19 inhib 22, Cav32 inh -2.6 and CYP2C9 inhib 54*.
CSc1nnc(Cc2sc(-c3ccccc3)nc2-c2ccccc2)o1 was read as CYP2C9 activ 0, CYP2C19 activ 0.1, CYP2C19 inhib 89*, Cav32 inh -2.1 and CYP2C9 inhib 100*.
Screening OCCNc1nc(N2CCN(Cc3ccccc3)CC2)nc2ccccc12 returned CYP2C9 activ 0.5, CYP2C19 activ 0.8, CYP2C19 inhib 25, Cav32 inh -0.13 and CYP2C9 inhib 54*.
Screening COC(=O)c1sc(NC(=O)c2ccco2)nc1C returned CYP2C9 activ 0.8, CYP2C19 activ 0.9, CYP2C19 inhib 8, Cav32 inh -0.12 and CYP2C9 inhib 18.
For Cc1nn(Cc2ccc(C(=O)n3cccn3)o2)c(C)c1Br the results were Cav32 inh -0.51.
For COc1cccc(C(=O)SC2=NCCS2)c1 the results were CYP2C9 activ 1, CYP2C19 activ 0.8, CYP2C19 inhib 24, Cav32 inh -0.029 and CYP2C9 inhib 1.
O=C1C(=C2SCCCS2)CC/C1=C\c1ccc(F)cc1 was read as CYP2C9 activ 0.8, CYP2C19 activ 0.5, CYP2C19 inhib 51*, Cav32 inh 0.52 and CYP2C9 inhib 19.
Screening CN1c2ccccc2C(C)(C)[C@]12C=Cc1cc(O)ccc1O2 returned CYP2C9 activ 0.1, CYP2C19 activ 0, CYP2C19 inhib 97*, Cav32 inh -0.085 and CYP2C9 inhib 95*.
`CC(=O)OC1CCC2(C)C(COc3ccc4ccc(=O)oc4c3)C(C)(O)CCC2C1(C)C` (stereo not given) gave CYP2C9 activ 0.5, CYP2C19 activ 0.8, CYP2C19 inhib 21, Cav32 inh -3.4 and CYP2C9 inhib 53*.
`Cc1c(NC(=O)c2cc3ccccc3oc2=O)c(=O)n(-c2ccccc2)n1C` gave CYP2C9 activ 1, CYP2C19 activ 1, CYP2C19 inhib -4, Cav32 inh 0.56 and CYP2C9 inhib 4.
`Cc1ccsc1C(=O)Nc1nnc(-c2ccco2)o1` gave CYP2C9 activ 0.4, CYP2C19 activ 1, CYP2C19 inhib 0, Cav32 inh 0.66 and CYP2C9 inhib 57*.
Screening CCOC(=O)N1CCN(C(=O)CN(C)S(=O)(=O)c2ccc3c(c2)C(C)(C)C(=O)N3C)CC1 returned CYP2C9 activ 0.8, CYP2C19 activ 0.9, CYP2C19 inhib 5 and CYP2C9 inhib 20.
Screening Cn1c(SCC(=O)Nc2ccccc2F)nnc1-c1ccc(S(=O)(=O)N2CCOCC2)cc1 returned CYP2C9 activ 1, CYP2C19 activ 1, CYP2C19 inhib 1, Cav32 inh -0.12 and CYP2C9 inhib 1.
Screening CC(=O)Nc1ccc(S(=O)(=O)c2ccc(N)cc2)cc1N returned CYP2C9 activ 1.3, CYP2C19 activ 1, CYP2C19 inhib -5, Cav32 inh 0.18 and CYP2C9 inhib -34.
`COc1ccc(/C=C2\C(=O)N(Cc3ccc(F)cc3)CC(=O)N2Cc2ccccc2)cc1` gave CYP2C9 activ 0.1, CYP2C19 activ 0.3, CYP2C19 inhib 72*, Cav32 inh -2.4 and CYP2C9 inhib 88*.
Screening CC1(C)CSC(=S)N1S(=O)(=O)c1ccccc1 returned CYP2C9 activ 0.7, CYP2C19 activ 0.2, CYP2C19 inhib 75*, Cav32 inh 0.67 and CYP2C9 inhib 31.
`CC1(C)N(OCc2ccccc2)C(=O)C(=O)N(OCc2ccccc2)C1(C)C` gave CYP2C9 activ 1, CYP2C19 activ 1, CYP2C19 inhib 1, Cav32 inh -2.3 and CYP2C9 inhib 1.
Screening CCC1(C)Cc2c(sc3c2c(=O)n(C)c2nnc(SCCc4ccccc4)n32)CO1 (stereo not given) returned CYP2C9 activ 1.1, CYP2C19 activ 1.1, CYP2C19 inhib -5, Cav32 inh 0.72 and CYP2C9 inhib -6.
For COc1ccc(-c2nnc(-c3cc4ccccc4oc3=O)o2)cc1 the results were Cav32 inh -0.92.
Screening CCCCSCCCNC(=O)Nc1cccc(OC)c1 returned CYP2C9 activ 0.3, CYP2C19 activ 0.2, CYP2C19 inhib 80*, Cav32 inh -2.3 and CYP2C9 inhib 73*.
For Cc1cc(C)n(-c2nc3c(c(=O)[nH]c(=O)n3C)n2Cc2cccc(Br)c2)n1 the results were CYP2C9 activ 0.5, CYP2C19 activ 0.4, CYP2C19 inhib 55*, Cav32 inh 0.5 and CYP2C9 inhib 46.
For COC(=O)c1cc2occc2n1CC(=O)N(C)C1CCCCC1 the results were CYP2C9 activ 1, CYP2C19 activ 0.7, CYP2C19 inhib 35, Cav32 inh -0.044 and CYP2C9 inhib -2.
For COc1ccc(Br)cc1/C=N/NC(=O)c1ccc(COc2ccc3c(c2)CCC3)o1 the results were CYP2C9 activ 0.6, CYP2C19 activ 0.7, CYP2C19 inhib 30, Cav32 inh -1.5 and CYP2C9 inhib 43.
Cc1ccc2c(c1)nc(NCCO)n2C was read as CYP2C9 activ 0.8, CYP2C19 activ 0.9, CYP2C19 inhib 9, Cav32 inh 0.44 and CYP2C9 inhib 20.
For CCCCNC(=O)CSc1nnc(-c2ccc(S(=O)(=O)N3CCCC3)cc2)n1C the results were Cav32 inh 1.1.
For Cc1nc(CNS(=O)(=O)c2ccc3c(c2)CCCC3)cs1 the results were CYP2C9 activ 2.4*, CYP2C19 activ 0.6, CYP2C19 inhib 39, Cav32 inh 0.24 and CYP2C9 inhib -135.
For CCOC(=O)c1ccc(NC(=S)Nc2ccc(Br)cc2N)cc1 the results were Cav32 inh -2.2.
`c1ccc2c(COn3nnc4ccccc43)cccc2c1` gave CYP2C9 activ 0.3, CYP2C19 activ 0, CYP2C19 inhib 96*, Cav32 inh -2.9 and CYP2C9 inhib 70*.
COc1ccccc1-c1nnc(SC2CCc3ccccc3NC2=O)s1 (stereo not given) was read as Cav32 inh -1.3.
`CC(C)n1c(SCC(=O)Nc2ccccc2)nc2c1c(=O)n(C)c(=O)n2C` gave Cav32 inh 0.86.
For COc1ccc(C(O)c2nccn2Cc2ccccc2)cc1 (stereo not given) the results were CYP2C9 activ 0.9, CYP2C19 activ 0.4, CYP2C19 inhib 56*, Cav32 inh 1.1 and CYP2C9 inhib 7.

Compound activity as filed in PubChem BioAssay.
